Screening results deposited in PubChem by National Center for Advancing Translational Sciences (NCATS).
This is a sample that favours compounds with a hit; in the whole collection about 9% have one here.
HP1b binding inh: HTS for Inhibitors of HP1-beta Chromodomain Interactions with Methylated Histone Tails. Potency, µM (titrated, usually from 114 µM), for inactives: at the top dose activity change, negative = inhibition, most hits filed as inhibitors. hit rate 0.56% among 390,000. AlphaScreen HP1-beta / biotin-H3K9me3 peptide binding; note: nearly all actives have a fitted effect of over 70% in size
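AlphaScreen: HP1-beta (50 nM) preformed 30 min with biotin-H3(1-18)K9me3 peptide (50 nM) in PBS pH 7.4, 0.01% Tween-20. Compound added for 30 min at RT, then streptavidin donor/nickel chelate acceptor beads (10 ug/mL) for 30 min.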
PLK1 PBD inh: qHTS for Inhibitors of PLK1-PDB (polo-like kinase 1 - polo-box domain): Primary Screen | Serine/threonine-protein kinase PLK1 (Homo sapiens), P53350 | Plk1 PBD binding of FITC phosphopeptide, fluorescence polarization | Potency, µM, inactives show max response, negative = inhibition, most hits filed as inhibitors | hit rate 2.8% among 360,000 | AID 720504, 2013; note: series mostly up to about 57 µM; % is set by controls: 0 for no effect and ±100 for the full control effect; nearly all actives have a fitted effect of over 65% in size
12-LOX inh: Primary qHTS assay for inhibitors of human arachidonate 12S-lipoxygenase (ALOX12): Round 2. purified 12hLO, xylenol orange hydroperoxide absorbance. Potency, µM (top dose mostly 108 µM), for the others: at the top dose activity change, negative = inhibition, usual class: inhibitors. hit rate 1.1% among 580,000; note: % is set by controls: 0 for no effect and ±100 for the full control effect
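Hydroperoxide product was detected by ferrous iron/xylenol orange as the 573 to 405 nm absorbance ratio. Arachidonic acid at 40 uM (final) was turned over for 30 min at room temperature by 150 nM human 12hLO, pH 7.0 Hepes buffer, after 15 min compound preincubation.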
G9a block: qHTS Assay for Inhibitors of Histone Lysine Methyltransferase G9a. G9a H3K9 monomethylation, AlphaScreen, 2 h. Potency, µM (series often up to 102 µM), inactives show top-dose activity, negative = inhibition, usual class: inhibitors. Histone-lysine N-methyltransferase EHMT2 (Homo sapiens), Q96KQ7. hit rate 8.8% among 350,000; note: % is set by controls: 0 for no effect and ±100 for the full control effect; nearly all actives have a fitted effect of over 75% in size
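Step 1: enzyme (final 20 nM) with compound, 15 min RT. Step 2: substrate peptide 500 nM and SAM 20 uM, 2 h RT. Step 3: anti-H3K9me1 antibody and AlphaScreen beads, 10 min, then plate read.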
BAZ2B block: qHTS Assay for Inhibitors of BAZ2B. Bromodomain adjacent to zinc finger domain protein 2B (Homo sapiens), Q9UIF8. AlphaScreen BAZ2B-H3K14Ac peptide displacement. Potency, µM (doses to about 114 µM), inactives show at the highest dose activity change, negative = inhibition, hits mostly inhibitors. hit rate 4.4% among 360,000. AID 504333, 2011; note: % is set by controls: 0 for no effect and ±100 for the full control effect; nearly all actives have a fitted effect of over 60% in size
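Complex of BAZ2B and biotin-H3K14Ac (50 nM apiece) forms over 30 min at RT, then faces library compounds up to 110 uM for another 30 min; AlphaScreen beads added, 20 min dark incubation, luminescence read.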
JMJD2A Tudor inh: qHTS Assay for Inhibitors of JMJD2A-Tudor Domain. hit rate 4.4% among 390,000. Potency, µM (series often up to 114 µM), without a hit: top-dose activity change, negative = inhibition, hits mostly inhibitors. AlphaScreen JMJD2A-Tudor / H3K4me3 peptide binding. AID 504339, 2011; note: % is set by controls: 0 for no effect and ±100 for the full control effect; nearly all actives have a fitted effect of over 50% in size
* = called active by the depositor; [ ] = dose if it differs, or a comment. Calls come from the whole dose curve; as a rule, active = well fitted curve in the direction sought with a large enough effect; inconclusive = small, poorly fitted or top-dose-only effect, or another doubt; inactive = no such curve, though single readings can be large; an effect the other way counts as inactive or inconclusive. Potency is the fitted concentration of half-maximal effect.

O=C(Nc1cccc(C(=O)N2CCOCC2)c1)c1ncn[nH]1 was read as HP1b binding inh 8%, PLK1 PBD inh -1%, 12-LOX inh 18%, G9a block -43%[59 µM], BAZ2B block 20µM* and JMJD2A Tudor inh 28µM*.
`CC1(C)C2CCC(C2)C1(C)NC(=O)CN1CCCC1` (configuration not stated) gave HP1b binding inh -35%, PLK1 PBD inh -19%, 12-LOX inh inconclusive, G9a block 5µM*, BAZ2B block inconclusive and JMJD2A Tudor inh 28µM*.
COc1ccc(N2CCN(CC(O)COc3ccc4c(c3)CCC4)CC2)cc1 (configuration not stated) was read as HP1b binding inh inconclusive, PLK1 PBD inh -10%, 12-LOX inh -25%, G9a block inconclusive, BAZ2B block 35µM* and JMJD2A Tudor inh 56µM*.
`Cc1ccc(-c2cc(C(=O)N(C)CC(=O)Nc3ccccc3Br)c3ccccc3n2)o1` gave HP1b binding inh 0%, PLK1 PBD inh -12%, 12-LOX inh inconclusive, G9a block 8.9µM*, BAZ2B block -1% and JMJD2A Tudor inh inconclusive.
`O=C(NC1CCSc2ccccc21)c1ccc([N+](=O)[O-])cc1` (configuration not stated) gave HP1b binding inh 31%, PLK1 PBD inh 1%, 12-LOX inh inconclusive, G9a block -11%, BAZ2B block -26% and JMJD2A Tudor inh -15%.
For C=CCOc1ccc2c(c1)c(S(=O)(=O)c1ccc(C)cc1)cn2COC the results were HP1b binding inh 27%, PLK1 PBD inh 2%, 12-LOX inh -7%, G9a block -15%[59 µM], BAZ2B block 19% and JMJD2A Tudor inh -15%.
Screening O=C(O)c1cccc(NC(=O)c2cn(-c3ccccc3)nc2-c2cccc(Br)c2)c1 returned HP1b binding inh 9%, PLK1 PBD inh inconclusive, 12-LOX inh 4%, G9a block -5%, BAZ2B block -7% and JMJD2A Tudor inh -16%.
For CCOc1ccc2nc(SCC(=O)N(CC(C)C)c3c(N)n(Cc4ccccc4)c(=O)[nH]c3=O)[nH]c2c1 the results were HP1b binding inh 16%, PLK1 PBD inh -1%, 12-LOX inh -4%, G9a block 50µM*, BAZ2B block -2% and JMJD2A Tudor inh -9%.
`COC(=O)C1=C(C)NC(=O)/C1=C\c1cc(C)n(-c2c(C)cccc2C)c1C` gave HP1b binding inh inconclusive, PLK1 PBD inh -10%, 12-LOX inh inconclusive, G9a block 10µM*, BAZ2B block 32µM* and JMJD2A Tudor inh 32µM*.
O=C(c1cccs1)N1CCN(Cc2ccccc2)CC1 was read as HP1b binding inh 19%, PLK1 PBD inh -6%, 12-LOX inh -4%, G9a block -2%[59 µM], BAZ2B block 0% and JMJD2A Tudor inh 0%.
For CC(O)(CS(=O)(=O)Cc1ccccc1)c1ccc(Cl)cc1 (configuration not stated) the results were HP1b binding inh 35%, PLK1 PBD inh 2%, 12-LOX inh 1%, G9a block -31%, BAZ2B block -30% and JMJD2A Tudor inh 2%.
Screening CC(O)(c1ccccc1)c1nc(-c2ccc(S(C)(=O)=O)cc2)cs1 (configuration not stated) returned PLK1 PBD inh -12% and 12-LOX inh 1%.
`C=CCNC(=S)NS(=O)(=O)c1cccs1` gave HP1b binding inh -11%, PLK1 PBD inh inconclusive, 12-LOX inh 1.1µM*, G9a block 18µM*, BAZ2B block -24% and JMJD2A Tudor inh -28%.
COC(=O)c1ccc(CSc2nnc(C)s2)cc1 was read as HP1b binding inh -7%, PLK1 PBD inh 3.4µM*, 12-LOX inh -9%, G9a block 19%, BAZ2B block -7% and JMJD2A Tudor inh inconclusive.
